Results as given in PubChem BioAssay AID2156 (Johns Hopkins Ion Channel Center, 2009).
About 3,400 (1.1%) of roughly 310,000 compounds were called active.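 Rule for the calls: active = fluorescence ratio B-score at most minus 3 library SDs, with starting brightness B-score within 2 library SDs (cut at about -5.5 in these data); inactive = the rest, inconclusive results apart.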 Shown is part of a subset that was picked to be rich in actives.

Biological target: Potassium voltage-gated channel subfamily KQT member 2 (Rattus norvegicus) (UniProt O88943)
Experiment: KCNQ2 channel blockers in CHO-K1 cells – cell-based, FluxOR thallium flux, B-score, primary screen (AID 2156)
Conditions: 20 min, at 10 µM; hits give low values

Potassium voltage-gated channel subfamily KQT member 2 (Rattus norvegicus), sequence (O88943 whole entry, looked up): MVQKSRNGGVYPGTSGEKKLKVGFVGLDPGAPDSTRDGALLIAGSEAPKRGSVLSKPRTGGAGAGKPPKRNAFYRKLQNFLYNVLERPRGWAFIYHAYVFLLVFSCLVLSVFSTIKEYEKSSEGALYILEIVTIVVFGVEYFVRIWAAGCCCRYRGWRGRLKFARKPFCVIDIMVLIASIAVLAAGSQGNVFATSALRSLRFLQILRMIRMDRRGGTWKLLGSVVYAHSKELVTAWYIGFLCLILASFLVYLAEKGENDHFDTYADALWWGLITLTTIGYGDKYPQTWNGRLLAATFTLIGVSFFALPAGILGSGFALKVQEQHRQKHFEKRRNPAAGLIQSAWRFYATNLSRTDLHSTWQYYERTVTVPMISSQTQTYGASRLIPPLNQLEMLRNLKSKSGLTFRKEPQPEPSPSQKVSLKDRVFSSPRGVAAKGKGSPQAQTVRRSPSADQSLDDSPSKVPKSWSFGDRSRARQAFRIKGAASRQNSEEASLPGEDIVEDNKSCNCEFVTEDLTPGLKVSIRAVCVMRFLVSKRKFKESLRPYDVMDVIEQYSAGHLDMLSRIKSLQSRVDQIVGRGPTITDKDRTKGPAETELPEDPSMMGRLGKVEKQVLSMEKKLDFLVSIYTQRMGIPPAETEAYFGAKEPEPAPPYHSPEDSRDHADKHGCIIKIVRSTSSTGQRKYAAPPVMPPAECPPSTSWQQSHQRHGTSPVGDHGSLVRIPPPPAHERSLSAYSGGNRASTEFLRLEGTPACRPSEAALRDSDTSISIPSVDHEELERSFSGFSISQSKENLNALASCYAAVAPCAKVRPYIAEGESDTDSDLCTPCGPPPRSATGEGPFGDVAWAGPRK

B-score, inactive:
CC(=O)N1CCN(C(=O)c2cc(-c3ccc(Cl)s3)nc3ccccc23)CC1
O=C(NC1CCCCC1)C1c2ccccc2C(=O)N1Cc1ccco1 (configuration not stated)
Cc1ccc(-c2nn(-c3ccc(F)cc3)cc2C(=O)NCC(c2cccs2)N2CCOCC2)cc1 (configuration not stated) -1.75
COc1ccc(OCCCC(=O)OC(C)C(=O)Nc2ccccc2[N+](=O)[O-])cc1 (configuration not stated) -0.14
c1ccc(-c2cc(N3CCCCC3)c3ccccc3n2)cc1 -0.16
CC(C)(C)n1nnnc1C(c1ccc(Cl)cc1)N1CCSCC1 (configuration not stated)
O=C(c1cccc(F)c1)N1CCN(c2ccc([N+](=O)[O-])c(N3CCCCC3)c2)CC1 -0.07
CCOC(=O)N1CCN(C(=O)c2ccccc2SCC(=O)NCC2CCCCC2)CC1
CCC(=O)N1CCN(c2ccccc2NC(=O)COc2cccc(C)c2C)CC1 -4.29
Cc1ccc(OCC(=O)NC(C)c2ccccc2)cc1C (configuration not stated) -1.87
COc1ccc(CN(C)C(=O)CC(c2ccccc2)c2ccccc2)cc1 -2.95
COc1cc(C(=O)NCC(=O)N2CC=C(c3ccccc3)CC2)cc(OC)c1OC
Cc1ccc(C)c(OCCC(=O)OCC(=O)NC(=O)NCc2ccccc2)c1
Cc1cc(C)c(-c2csc(NC(=O)CCCc3nc4ccccc4c(=O)[nH]3)n2)c(C)c1
O=C(CCC1CCCCC1)Nc1cc(C(F)(F)F)ccc1N1CCOCC1 -0.87
O=C(Nc1ccon1)c1sc2ccccc2c1Cl -0.39
COc1ccccc1C(=O)NC(=O)COC(=O)C1CC1
COc1ccccc1NC(=O)COC(=O)c1ccccc1SCC(=O)N1CCCC1
CCC1(c2ccccc2)NC(=O)N(CC(=O)Nc2ccccc2C(=O)NC2CCCC2)C1=O (configuration not stated)
CCOc1ncccc1C(=O)NNC(=O)c1cccc(S(=O)(=O)Nc2ccccc2OC)c1
O=C(Nc1ccc(S(=O)(=O)N2CCCCC2)cc1)C1CCN(C(=O)c2ccc(F)cc2)CC1 -0.91
COC(OC)c1ccnc(SCc2ccccc2Cl)n1 -0.02
CN(C)CCn1c2c(c(SCC(=O)Nc3ccccc3C(F)(F)F)nc1=O)CCCC2 -0.04
COc1ccc(-c2cnc(SCCNC(=O)c3ccc4c(c3)OCO4)[nH]2)cc1
O=C1c2oc3ccc(Br)cc3c(=O)c2C(c2cccc(F)c2)N1CCO (configuration not stated) -4.46
COc1ccc(-c2nnc(SCC(=O)Nc3cccnc3Cl)n2C)cc1
Cc1ccc(N2C(=O)C3CC3C2=O)cc1 (configuration not stated)
O=C(OCC(=O)N1CCCC1=O)c1cc(S(=O)(=O)N2CCOCC2)ccc1Cl -0.84
CSc1ccccc1NC(=O)C(C)N1C(=O)c2ccccc2S1(=O)=O (configuration not stated)
Cc1ccc(S(=O)(=O)CC(=O)NC(C)c2ccccc2)cc1 (configuration not stated) -0.01
COc1ccc(-c2nc(N)ncc2-c2ccc(Cl)cc2)c(O)c1 -0.21
O=C(CCNC(=O)c1ccc(Br)cc1)Nc1cccc(S(=O)(=O)N2CCCCC2)c1 -0.11
CN1/C(=C\C(=O)c2oc3ccccc3c2N)C(C)(C)c2ccccc21 -0.16
O=C1c2oc3ccccc3c(=O)c2C(c2cccc(O)c2)N1c1ccccn1 (configuration not stated) -0.06
O=C(COC(=O)Cc1c[nH]c2ccccc12)NCCc1ccccc1 -0.71
N#Cc1c(NC(=O)CCCN2C(=O)c3ccccc3C2=O)oc(-c2ccccc2)c1-c1ccccc1 -1.14
COc1cccc(NC(=O)CSc2nccn(-c3ccc4c(c3)OCCO4)c2=O)c1 -2.03
COc1ccccc1-n1ccnc(SCC(=O)NC2CCCCC2)c1=O
Cc1ccc(NC(=O)CSc2nnc(COc3ccccc3C)o2)cc1
CC1CN(c2nc(Nc3ccccc3)nc(N)c2[N+](=O)[O-])CC(C)O1 (configuration not stated) -0.73
CCOC(=O)CSC1=C(C#N)C(c2ccco2)C(C(=O)OCc2ccccc2)=C(C)N1 (configuration not stated) -2.55
CCOc1ccc(N(CC(=O)NCC2CCCO2)S(=O)(=O)c2ccc(C)cc2)cc1 (configuration not stated) -0.74
CCOC(=O)CN(C)Cc1c[nH]c2ccccc12
O=C(COc1cccc(Cl)c1)NCc1ccccc1
O=C(COC(=O)c1cccs1)Nc1ccccc1Cl -0.17
CCOC(=O)c1c(NC(=O)CN2C(=O)NC3(CCC(C)CC3)C2=O)sc(C)c1CC (configuration not stated)
CC(Oc1ccc(F)cc1)C(=O)Nc1ccccc1C(=O)NC1CC1 (configuration not stated) -1.68
CCCn1c(C)cc(/C=C(\C#N)C(=O)OCC(=O)N(C)c2c(N)n(Cc3ccccc3)c(=O)[nH]c2=O)c1C -0.77
COc1ccccc1NC(=O)C(C)OC(=O)c1ccc(-n2cnnn2)cc1 (configuration not stated)
COc1cc(C(=O)N(C)Cc2cccc(OC)c2OC)ccc1OCC(=O)Nc1cccc(C(F)(F)F)c1 -4.11
CCOc1ccc(/C=C/C(=O)N(CC)CC(=O)NCc2cccs2)cc1OC
CC(=O)Nc1ccc(Nc2c3ccccc3nc3ccccc23)cc1
O=C(CSc1nc2ccccc2o1)N1c2ccccc2Sc2ccc(Cl)cc21 -3.87
Cc1ccc(C(=O)c2c(NC(=O)c3ccncc3)sc3c2CCCC3)cc1 -3.32
CC1(C)O[C@@H]2CC3C4C[C@H](F)C5=CC(=O)C=CC5(C)C4C(O)CC3(C)[C@]2(C(=O)CO)O1 (some centres not stated)
O=C(NCC1CCCO1)c1cc(-c2ccccc2)nc2ccccc12 (configuration not stated)
Cc1ccc(Cl)c(OCC(=O)N2CCc3ccccc3C2)c1 -3.66
O=C1OC(c2ccc(Cl)cc2)=N/C1=C\c1cccnc1 -0.06
O=C(N/N=C/c1cc(Cl)cc([N+](=O)[O-])c1O)C(O)(c1ccccc1)c1ccccc1 -0.18
COc1ccc(NC(=O)CN(C)C(=O)CC2CCCCC2)cc1 -0.05
COc1ccc(C)cc1NC(=O)C(Sc1ccccc1)c1ccccc1 (configuration not stated) -2.05
O=C(COc1coc(CN2CCN(c3ccccc3)CC2)cc1=O)N1CCc2ccccc21
CCc1nc(SCC(=O)NNC(=O)c2ccc(C)cc2)c2ccccc2n1 -1.77
CCCc1nc(SCC(=O)Nc2ccc(S(=O)(=O)N(C)C)cc2)c2ccccc2n1
CC(=O)Nc1ccc(NC(=O)CSC2=NS(=O)(=O)c3ccccc3N2)cc1
Cc1ccccc1NC(=O)Nc1ccccc1N1CCCCC1
Cc1ccc(CSCC(=O)N(C)CC(=O)Nc2ccc(C)cc2)cc1
CCOC(=O)c1c(NC(=O)CCC(=O)NCc2ccco2)sc2c1CCCC2
Cc1ccc(S(=O)(=O)N(C)C)cc1NC(=O)COC(=O)/C=C/c1cccs1
Cc1ccc(S(=O)(=O)N2CCC(C(=O)NCCC3=CCCCC3)CC2)cc1C
CC(C)(C)n1nnnc1C(c1cccs1)N(Cc1cccnc1)CC1CCCO1 (configuration not stated) -0.68
O=C(c1ccc(F)c(S(=O)(=O)N2CCOCC2)c1)N(CCc1ccccc1)Cc1ccccc1 -2.85

B-score, active:
CN(Cc1ccccc1F)C(=O)C(Cc1ccccc1)NC(=O)c1ccccc1 (configuration not stated) -7.91
CCOc1ccc(C(CC(=O)O)NC(=O)COc2ccccc2)cc1 (configuration not stated) -5.97
COCCN1C(=O)c2oc3c(C)cc(C)cc3c(=O)c2C1c1cccc(O)c1 (configuration not stated) -6.4
CC1CN(c2nc(-c3ccccc3)nnc2-c2ccccc2)CC(C)O1 (configuration not stated) -6.3
Cc1onc(-c2ccccc2Cl)c1C(=O)NCCn1ccc2ccccc21 -5.59
CCc1ccc(-c2cc(C(=O)NCc3ccco3)c3ccccc3n2)s1 -7.07
O=C(Nc1ccc(Cl)c(Cl)c1)N1CC=C(c2ccccc2)CC1 -8.43
O=C(Nc1ccccc1[N+](=O)[O-])C1C(c2ccccc2)=C1c1ccccc1 -5.88
C[C@H](NC(=O)c1ccccc1Cl)C(=O)OCCOc1cccc(Cl)c1 -6.72
CC(C)(C)N1CC(c2nc3ccccc3n2Cc2ccc(F)cc2)CC1=O (configuration not stated) -5.93
CCOc1cc(-c2nc3cc(C)ccn3c2NCC2CCCO2)ccc1O (configuration not stated) -5.56
CCOC(=O)c1c(NC(=O)CSc2cn(CC)c3ccccc23)sc2c1CCC2 -7.2
CCc1ccccc1NC(=O)/C(=C/c1ccccc1)c1ccccc1 -9.3
COc1ccc(NC(=O)c2cc(-c3cc(OC)c(OC)c(OC)c3)nc3ccccc23)c(OC)c1 -5.97
CC(=O)n1cc([C@@H]2C=C(C(=O)N3CCN(Cc4ccc5c(c4)OCO5)CC3)O[C@H](OCc3ccc(CO)cc3)C2)c2ccccc21 -6.49
O=C(Nc1cccc(F)c1)NC1CCCc2ccccc21 (configuration not stated) -5.61
Cc1cc(OCCCCOc2ccc(C#N)cc2)ccc1[N+](=O)[O-] -6.09
CCOC(=O)CSc1nc2c(sc(=S)n2CCc2ccccc2)c(=O)n1Cc1ccco1 -5.6
CC(C)N(C(=O)CSc1nc(COc2ccccc2)nc2ccccc12)C(C)C -7.53
O=C1c2cccc(OCC(=O)N3N=C(c4cccs4)CC3c3ccc(F)cc3)c2CCN1Cc1ccccc1 (configuration not stated) -5.75
